First the molecules themselves.
B1: UAUUAUG (DNA:RNA)
RNA: GGGAGACCGGAAUUCAGAUUGUCCUAUUAUGUUAAAUCCCGUCGUAGCCACCA
DNA 1: CAATCTGAATTCCGGTCTCCC
DNA 2: TGGTGGCTACGACGGGATT
B2: UAAGUUC (DNA:RNA)
RNA: B1 RNA with U27A, U28G, A29U, G31C
DNA 1: CAATCTGAATTCCGGTCTCCC
DNA 2: TGGTGGCTACGACGGGATT
B3: GGAUAGG (DNA:RNA)
RNA: B1 RNA with U25G, A26G, U27A, U30G
DNA 1: CAATCTGAATTCCGGTCTCCC
DNA 2: TGGTGGCTACGACGGGATT
B4: UUGUAUU (DNA:RNA)
RNA: B1 RNA with A26U, U27G, G31U
DNA 1: CAATCTGAATTCCGGTCTCCC
DNA 2: TGGTGGCTACGACGGGATT
B5: CCCGAGU (DNA:RNA)
RNA: B1 RNA with U25C, A26C, U27C, U28G, U30G, G31U
DNA 1: CAATCTGAATTCCGGTCTCCC
DNA 2: TGGTGGCTACGACGGGATT
B6: UCGCAUA (DNA:RNA)
RNA: B1 RNA with A26C, U27G, U28C, G31A
DNA 1: CAATCTGAATTCCGGTCTCCC
DNA 2: TGGTGGCTACGACGGGATT
B7: UCGCAUC (DNA:RNA)
RNA: B1 RNA with A26C, U27G, U28C, G31C
DNA 1: CAATCTGAATTCCGGTCTCCC
DNA 2: TGGTGGCTACGACGGGATT
B8: UCGCAGA (DNA:RNA)
RNA: B1 RNA with A26C, U27G, U28C, U30G, G31A
DNA 1: CAATCTGAATTCCGGTCTCCC
DNA 2: TGGTGGCTACGACGGGATT
B9: UCGCGCA (DNA:RNA)
RNA: B1 RNA with A26C, U27G, U28C, A29G, U30C, G31A
DNA 1: CAATCTGAATTCCGGTCTCCC
DNA 2: TGGTGGCTACGACGGGATT
B10: UCAGAUC (DNA:RNA)
RNA: B1 RNA with A26C, U27A, U28G, G31C
DNA 1: CAATCTGAATTCCGGTCTCCC
DNA 2: TGGTGGCTACGACGGGATT
B11: UCGCAUG (DNA:RNA)
RNA: B1 RNA with A26C, U27G, U28C
DNA 1: CAATCTGAATTCCGGTCTCCC
DNA 2: TGGTGGCTACGACGGGATT
B12: UGAACAA (DNA:RNA)
RNA: B1 RNA with A26G, U27A, U28A, A29C, U30A, G31A
DNA 1: CAATCTGAATTCCGGTCTCCC
DNA 2: TGGTGGCTACGACGGGATT
B13: AUUUACA (DNA:RNA)
RNA: B1 RNA with U25A, A26U, U30C, G31A
DNA 1: CAATCTGAATTCCGGTCTCCC
DNA 2: TGGTGGCTACGACGGGATT
B14: UGAUGCG (DNA:RNA)
RNA: B1 RNA with A26G, U27A, A29G, U30C
DNA 1: CAATCTGAATTCCGGTCTCCC
DNA 2: TGGTGGCTACGACGGGATT
B15: UUGUGGU (DNA:RNA)
RNA: B1 RNA with A26U, U27G, A29G, U30G, G31U
DNA 1: CAATCTGAATTCCGGTCTCCC
DNA 2: TGGTGGCTACGACGGGATT
B16: ACACGAA (DNA:RNA)
RNA: GGGAGACCGGAAUUCAGAUUGUCCACACGAAUUAAAUCCCGUCGUAGCCACCA
DNA 1: CAATCTGAATTCCGGTCTCCC
DNA 2: TGGTGGCTACGACGGGATT
B17: GCGUAAC (DNA:RNA)
RNA: B16 RNA with A25G, A27G, C28U, G29A, A31C
DNA 1: CAATCTGAATTCCGGTCTCCC
DNA 2: TGGTGGCTACGACGGGATT
B18: GGACGCA (DNA:RNA)
RNA: B16 RNA with A25G, C26G, A30C
DNA 1: CAATCTGAATTCCGGTCTCCC
DNA 2: TGGTGGCTACGACGGGATT
B19: UUAGUGG (DNA:RNA)
RNA: B1 RNA with A26U, U27A, U28G, A29U, U30G
DNA 1: CAATCTGAATTCCGGTCTCCC
DNA 2: TGGTGGCTACGACGGGATT
B20: GCAUGCU (DNA:RNA)
RNA: B16 RNA with A25G, C28U, A30C, A31U
DNA 1: CAATCTGAATTCCGGTCTCCC
DNA 2: TGGTGGCTACGACGGGATT
B21: GGCAUGC (DNA:RNA)
RNA: GGGAGACCGGAAUUCAGAUUGUCCGGCAUGCUUAAAUCCCGUCGUAGCCACCA
DNA 1: CAATCTGAATTCCGGTCTCCC
DNA 2: TGGTGGCTACGACGGGATT
B22: GUCAUGC (DNA:RNA)
RNA: B21 RNA with G26U
DNA 1: CAATCTGAATTCCGGTCTCCC
DNA 2: TGGTGGCTACGACGGGATT
B23: GCCAUGC (DNA:RNA)
RNA: B21 RNA with G26C
DNA 1: CAATCTGAATTCCGGTCTCCC
DNA 2: TGGTGGCTACGACGGGATT
B24: GCAUUGC (DNA:RNA)
RNA: B21 RNA with G26C, C27A, A28U
DNA 1: CAATCTGAATTCCGGTCTCCC
DNA 2: TGGTGGCTACGACGGGATT
B25: GUCCGCU (DNA:RNA)
RNA: B16 RNA with A25G, C26U, A27C, A30C, A31U
DNA 1: CAATCTGAATTCCGGTCTCCC
DNA 2: TGGTGGCTACGACGGGATT
B26: GACAUGC (DNA:RNA)
RNA: B21 RNA with G26A
DNA 1: CAATCTGAATTCCGGTCTCCC
DNA 2: TGGTGGCTACGACGGGATT
B27: CGCAUGC (DNA:RNA)
RNA: B21 RNA with G25C
DNA 1: CAATCTGAATTCCGGTCTCCC
DNA 2: TGGTGGCTACGACGGGATT
B28: ACAUGCU (DNA:RNA)
RNA: B16 RNA with C28U, A30C, A31U
DNA 1: CAATCTGAATTCCGGTCTCCC
DNA 2: TGGTGGCTACGACGGGATT
B29: UCUUCUA (DNA:RNA)
RNA: B1 RNA with A26C, A29C, G31A
DNA 1: CAATCTGAATTCCGGTCTCCC
DNA 2: TGGTGGCTACGACGGGATT
B30: CCUCCAG (DNA:RNA)
RNA: B16 RNA with A25C, A27U, G29C, A31G
DNA 1: CAATCTGAATTCCGGTCTCCC
DNA 2: TGGTGGCTACGACGGGATT
B31: GAACAGU (DNA:RNA)
RNA: B16 RNA with A25G, C26A, G29A, A30G, A31U
DNA 1: CAATCTGAATTCCGGTCTCCC
DNA 2: TGGTGGCTACGACGGGATT

Changes are numbered by the printed parent chain; changes in the protein carry UniProt numbers. Whole data set: some 16,000 sequences, median “ka relative to ugcaugu” near 0.096, cut for the highest 2% near 0.35. What follows is part of a selection rich in the highest values, with near analogues and random picks from the rest.

This test addresses T1, RBFOX1 RRM RbFoxmut (Fox-RRM*) (Homo sapiens, UniProt Q9NWB1 109-208, R118D;E147R;N151S;E152T).
T1 sequence: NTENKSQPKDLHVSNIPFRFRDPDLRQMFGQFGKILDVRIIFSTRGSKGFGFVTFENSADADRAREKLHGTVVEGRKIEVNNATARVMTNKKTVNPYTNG
In words: EMSA; HiTS-Eq, 1 nM pool, 10 min; buffer printed only for the single-RNA assays: 10 mM Tris pH 7.5, 150 mM NaCl, 3.4 mM EDTA, 0.001% NP-40, 30 C. Particulars: tags: His6 N-terminal (pET28a); label: 5' 32P. In a few lines: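 A pool of RNA with 7 randomized nucleotides, 5′-radiolabelled and with DNA-annealed flanks, was equilibrated at 1 nM for 10 min in 50 µL with purified RbFox RRM, wild type or mutant, across increasing protein concentrations. Free RNA was separated by 8% native PAGE, excised, reverse-transcribed, barcoded by PCR and sequenced. Relative association constants were obtained from read-count changes of each RNA species versus the control reaction and normalised to the cognate motif.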
For orientation: In EMSA bound probe runs differently from free probe, usually more slowly.
B1: the binding signal is 0.158 KA relative to UGCAUGU.
The figure for B2 is 0.0634 KA relative to UGCAUGU; for B3 it is 0.0913 KA relative to UGCAUGU.
For B4 the value was 0.171 KA relative to UGCAUGU; for B5, 0.094 KA relative to UGCAUGU; for B6, 0.125 KA relative to UGCAUGU.
The figure for B7 is 0.597 KA relative to UGCAUGU; for B8 it is 0.0842 KA relative to UGCAUGU; for B9 it is 0.104 KA relative to UGCAUGU.
As for B10, the binding signal is 0.0785 KA relative to UGCAUGU.
The figure for B11 is 1.06 KA relative to UGCAUGU; for B12 it is 0.047 KA relative to UGCAUGU.
For B13 the value was 0.119 KA relative to UGCAUGU; for B14, 0.141 KA relative to UGCAUGU.
For B15 the value was 0.164 KA relative to UGCAUGU; for B16, 0.0925 KA relative to UGCAUGU.
For B17, the binding signal was 0.0833 KA relative to UGCAUGU.
The figure for B18 is 0.12 KA relative to UGCAUGU.
The figure for B19 is 0.0929 KA relative to UGCAUGU.
For B20 the value was 0.736 KA relative to UGCAUGU; for B21, 0.739 KA relative to UGCAUGU; for B22, 0.19 KA relative to UGCAUGU.
As to B23, the binding signal was 0.109 KA relative to UGCAUGU.
The figure for B24 is 0.134 KA relative to UGCAUGU; for B25 it is 0.11 KA relative to UGCAUGU; for B26 it is 0.0819 KA relative to UGCAUGU.
For the molecule B27, the binding signal is 0.951 KA relative to UGCAUGU.
Consider B28, for which the binding signal was 0.102 KA relative to UGCAUGU.
Take B29: the binding signal was 0.0886 KA relative to UGCAUGU.
For B30 the value was 0.101 KA relative to UGCAUGU.
For B31 the value was 0.0727 KA relative to UGCAUGU.
